Screening results: PubChem BioAssay, National Center for Advancing Translational Sciences (NCATS)
Pf Dd2 growth – qHTS Primary assay for Inhibitors of Plasmodium falciparum Dd2 growth in vitro | P. falciparum Dd2 growth, SYBR Green, 72 h | Potency, µM (highest dose often 28.9 µM), for the others: top-dose activity, negative = inhibition, usual class: inhibitors | 120,000 compounds, 4.3% hits; active means well fitted inhibition curve with a large enough effect;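 further: plate controls were DMSO vehicle for no effect and reference drug for full effect; nearly all actives have a fitted effect of over 65% in size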
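Infected erythrocytes (Dd2, 0.3% parasitemia, 2.5% hematocrit final) are added to compound in RPMI-1640/Albumax II medium, grown 72 h at 37C in low oxygen, then lysed with saponin/Triton-X containing SYBR Green and read by fluorescence.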
* hit, by the source's call; i = inactive; [ ] = remark or other dose. The sample as a whole holds a higher share of hits than the screen did. Potency means the concentration at half of the fitted maximal effect.

SMILES	Pf Dd2 growth
CCN(CC)S(=O)(=O)c1ccc(OC)c(NC(=O)c2sc3ccccc3c2Cl)c1	29%
COc1ccc(-c2noc([C@@H]3CCCN3C(=O)c3ccco3)n2)cc1OC	54%
Cc1ccc2nc([C@H]3CCN(Cc4cccs4)C3)[nH]c2c1	-17%[44.1 µM]
Cc1ccsc1C(=O)N1CCC2(CC1)CC(N(C(=O)c1ccccc1)C1CC1)CCO2 (stereo not drawn)	i
O=C(Cn1cc(SCc2ccccc2F)c2ccccc21)N1CCCCC1	-18%
COc1ccc(CN2CCc3nc(C(=O)NCCOc4ccccc4)oc3CC2)cn1	i
COc1ccc(C2C=C(c3cccc(OC)c3)Nc3c(C(=O)Nc4ccccc4)cnn32)cc1 (stereo not drawn)	13µM*
CCOc1ccc(CN2CCN(c3ncnc4sc5c(c34)CC(C)CC5)CC2)cc1 (stereo not drawn)	25%
O=C(c1cccs1)N1CCC2(CCCN(CCC3CCCCC3)C2=O)C1 (stereo not drawn)	-7%
OCC1(O)CCCN(Cc2ccccc2Cn2cccn2)C1 (stereo not drawn)	-8%
O=C(NC[C@H]1O[C@H](Cc2cc(CN3CCOCC3)on2)CC[C@@H]1O)c1cccc(F)c1	-15%[44.1 µM]
CCc1ccc2nc(N3CCC(C(=O)NCCC(C)C)CC3)sc2c1	i
Cc1ccc(-c2nnc(Nc3ccc(O)cc3)c3ccccc23)cc1S(=O)(=O)NCC1CCCO1 (stereo not drawn)	5µM*
COC[C@@H]1CNC[C@H]1C(=O)NC1CC1	6%
CC(C)(CNc1ccc(-c2nc(C3CC3)no2)cn1)N1CCOCC1	-5%
Cc1ccc(-c2nc(-c3nnn4c3COC(c3ccc(C)cc3)C4)no2)cc1 (stereo not drawn)	6%
Cc1ccc(CN2C(=O)C(O)(c3c(C)[nH]c4ccccc34)c3ccccc32)cc1 (stereo not drawn)	-14%
COc1ccc(C(CNC(=O)c2ccc(C)cc2)N2CCOCC2)cc1 (stereo not drawn)	17%
Cc1ccc(C(=O)NC2CCN(c3cn[nH]c(=O)c3)CC2)cc1F	-6%
Cn1c(C(=O)NCCc2ccccn2)nc2nc(-c3ccccc3)c(Cl)cc21	i
CC1(C)[C@H](Cc2cc(CCO)on2)C[C@@H]1NC(=O)C1CCC1	6%[44.1 µM]
O=C1NCCCCCCN(C(=O)c2cccs2)[C@H]2CCCC[C@@H]12	-18%
O=C(COc1ccccc1)Nc1ccc(-c2nnc3n2CCCC3)cc1	10µM*
COc1ccc(NC(=O)Cc2ccc(N(Cc3ccc(C)cc3)C(=O)c3ccco3)cc2)cc1	4.5µM*
Clc1ccc(Nc2c(-c3ccccc3Cl)nc3ccc(Cl)cn23)cc1	i
SMILES	Pf Dd2 growth
CCCCCS(=O)(=O)c1oc(-c2cccs2)nc1S(=O)(=O)c1ccc(C)cc1	7%
O=C(Cn1ncc2c3ccccc3n(Cc3ccccc3F)c2c1=O)NCCc1ccc(Cl)cc1	23%
Cc1csc(NC(=O)C2c3ccccc3C(=O)N(Cc3ccccc3)C23CCCC3)n1 (stereo not drawn)	3.5µM*
CCC(=O)N1CCCN(S(=O)(=O)c2ccccc2)CCC(=O)NCC1	10%
COc1ccc(-c2cc3ncc(C(=O)c4cc([N+](=O)[O-])ccc4O)cn3n2)cc1	-4%
CC1CCN(S(=O)(=O)c2cn(CC(=O)Nc3ccc(F)cc3)c(=O)c3ccccc23)CC1	i
Cc1nn(C)cc1C(C)NC(=O)CN1CCCc2nc(-c3ccccc3)ncc2C1=O (stereo not drawn)	-17%
Cc1cccc(CN2CCC3(CC2)Cc2ccccc2CNC3=O)n1	-9%
CC(C)N1CCCC2(CCN(C(=O)C3(Cn4ccnc4)CC3)C2)C1=O (stereo not drawn)	-9%
CCOCCCn1c(=N)c(C(=O)NC2CCCC2)cc2c(=O)n3cccc(C)c3nc21	2.2µM*
COc1ccc(CCC(=O)N2C[C@@H](CO)[C@H](c3nc(C)no3)C2)cc1	22%
CC(=O)c1ccc(NC(=O)N2C[C@@H]3C[C@H](C2)c2ccc(NC(=O)c4ccco4)c(=O)n2C3)cc1	-14%
CN(C)c1ccc(NC(=O)CN2C(=O)c3ccccc3Sc3ccc(C(=O)N4CCCC4)cc32)cc1	10µM*
N#Cc1cccc(CN2Cc3[nH]cnc3C[C@H]2c2nc(-c3ccccc3)no2)c1	-20%[44.1 µM]
COCCNC(=O)c1ccc2c(c1)N(C)C(CC(=O)N(C)CC(C)C)CO2 (stereo not drawn)	-3%
COc1ccc(C(=O)N2CCCCCNC(=O)[C@@H]3CCCC[C@@H]32)c(OC)c1	-2%
COc1ccc(OC)c(NC(=O)C2Cn3cccc3C(=O)N2)c1 (stereo not drawn)	i
Cc1cc(C)n(-c2nnc(Nc3ccc(C(C)C)cc3)c3ccccc23)n1	6%
O=C(c1cnccn1)N1CCC(c2nc(C3CCOCC3)no2)CC1	28%
